The results in this text go back to ChEMBL document CHEMBL1961873, “Compounds: GSK PKIS; Assays: Nanosyn kinase panel” (2012).

For assay [1], the target named is Platelet-derived growth factor receptor beta (Homo sapiens) (UniProt P09619). To be noted: at 1 µM.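 Further: each value is a mean percent inhibition.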
For assay [2], the target named is Tyrosine-protein kinase FRK (Homo sapiens) (UniProt P42685). To be noted: at 0.1 µM.
For assay [3] the target is unchanged. To be noted: at 1 µM.
In assay [4] the target is Protein-tyrosine kinase 2-beta (Homo sapiens) (UniProt Q14289). Particulars: at 0.1 µM.
For assay [5] the target is unchanged. To be noted: at 1 µM.
Assay [6] concerns the target Proto-oncogene tyrosine-protein kinase receptor Ret (Homo sapiens) (UniProt P07949). To be noted: at 1 µM.
In assay [7] the test system is Proto-oncogene tyrosine-protein kinase receptor Ret (Homo sapiens), P07949 [V804L]. Particulars: at 0.1 µM.
The test system is the same in assay [8]. To be noted: at 1 µM.
The subject of assay [9] is Proto-oncogene tyrosine-protein kinase receptor Ret (Homo sapiens), P07949 [Y791F]. Particulars: at 0.1 µM.
The target in assay [10] is Proto-oncogene tyrosine-protein kinase receptor Ret (Homo sapiens) (UniProt P07949). To be noted: at 0.1 µM.

For orientation: inhibition means the relative decrease from the control value, in per cent.

Chain of Platelet-derived growth factor receptor beta (Homo sapiens) (P09619 whole entry): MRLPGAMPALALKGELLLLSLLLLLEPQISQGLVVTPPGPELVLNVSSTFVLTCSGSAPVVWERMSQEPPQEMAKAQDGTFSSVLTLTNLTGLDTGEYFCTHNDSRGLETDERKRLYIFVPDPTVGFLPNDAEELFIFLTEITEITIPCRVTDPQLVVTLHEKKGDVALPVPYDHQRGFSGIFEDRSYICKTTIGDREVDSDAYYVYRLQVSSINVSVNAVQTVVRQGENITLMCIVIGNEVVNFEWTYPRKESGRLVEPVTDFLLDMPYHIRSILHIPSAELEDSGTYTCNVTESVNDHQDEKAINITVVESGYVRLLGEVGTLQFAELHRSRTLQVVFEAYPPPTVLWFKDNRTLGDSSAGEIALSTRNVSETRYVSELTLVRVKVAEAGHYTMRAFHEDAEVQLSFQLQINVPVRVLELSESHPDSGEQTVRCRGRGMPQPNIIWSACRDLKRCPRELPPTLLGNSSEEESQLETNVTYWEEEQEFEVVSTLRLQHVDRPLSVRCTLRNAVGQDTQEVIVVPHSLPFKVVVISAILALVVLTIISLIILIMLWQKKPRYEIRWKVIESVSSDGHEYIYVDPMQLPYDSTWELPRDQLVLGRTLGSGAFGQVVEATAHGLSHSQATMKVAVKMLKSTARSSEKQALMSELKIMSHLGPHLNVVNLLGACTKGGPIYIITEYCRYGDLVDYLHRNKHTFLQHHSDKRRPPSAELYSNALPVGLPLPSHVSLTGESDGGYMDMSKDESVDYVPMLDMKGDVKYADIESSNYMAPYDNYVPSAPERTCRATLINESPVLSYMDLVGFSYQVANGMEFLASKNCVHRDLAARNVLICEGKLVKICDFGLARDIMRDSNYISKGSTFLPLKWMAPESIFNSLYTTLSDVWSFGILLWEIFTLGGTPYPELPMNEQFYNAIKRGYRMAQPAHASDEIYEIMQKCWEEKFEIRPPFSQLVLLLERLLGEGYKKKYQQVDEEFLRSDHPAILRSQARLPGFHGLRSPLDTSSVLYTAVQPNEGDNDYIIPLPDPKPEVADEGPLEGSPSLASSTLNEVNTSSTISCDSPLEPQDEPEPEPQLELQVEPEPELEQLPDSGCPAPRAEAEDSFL
Chain of Proto-oncogene tyrosine-protein kinase receptor Ret (Homo sapiens), P07949 [Y791F] (P07949 whole entry Y791F): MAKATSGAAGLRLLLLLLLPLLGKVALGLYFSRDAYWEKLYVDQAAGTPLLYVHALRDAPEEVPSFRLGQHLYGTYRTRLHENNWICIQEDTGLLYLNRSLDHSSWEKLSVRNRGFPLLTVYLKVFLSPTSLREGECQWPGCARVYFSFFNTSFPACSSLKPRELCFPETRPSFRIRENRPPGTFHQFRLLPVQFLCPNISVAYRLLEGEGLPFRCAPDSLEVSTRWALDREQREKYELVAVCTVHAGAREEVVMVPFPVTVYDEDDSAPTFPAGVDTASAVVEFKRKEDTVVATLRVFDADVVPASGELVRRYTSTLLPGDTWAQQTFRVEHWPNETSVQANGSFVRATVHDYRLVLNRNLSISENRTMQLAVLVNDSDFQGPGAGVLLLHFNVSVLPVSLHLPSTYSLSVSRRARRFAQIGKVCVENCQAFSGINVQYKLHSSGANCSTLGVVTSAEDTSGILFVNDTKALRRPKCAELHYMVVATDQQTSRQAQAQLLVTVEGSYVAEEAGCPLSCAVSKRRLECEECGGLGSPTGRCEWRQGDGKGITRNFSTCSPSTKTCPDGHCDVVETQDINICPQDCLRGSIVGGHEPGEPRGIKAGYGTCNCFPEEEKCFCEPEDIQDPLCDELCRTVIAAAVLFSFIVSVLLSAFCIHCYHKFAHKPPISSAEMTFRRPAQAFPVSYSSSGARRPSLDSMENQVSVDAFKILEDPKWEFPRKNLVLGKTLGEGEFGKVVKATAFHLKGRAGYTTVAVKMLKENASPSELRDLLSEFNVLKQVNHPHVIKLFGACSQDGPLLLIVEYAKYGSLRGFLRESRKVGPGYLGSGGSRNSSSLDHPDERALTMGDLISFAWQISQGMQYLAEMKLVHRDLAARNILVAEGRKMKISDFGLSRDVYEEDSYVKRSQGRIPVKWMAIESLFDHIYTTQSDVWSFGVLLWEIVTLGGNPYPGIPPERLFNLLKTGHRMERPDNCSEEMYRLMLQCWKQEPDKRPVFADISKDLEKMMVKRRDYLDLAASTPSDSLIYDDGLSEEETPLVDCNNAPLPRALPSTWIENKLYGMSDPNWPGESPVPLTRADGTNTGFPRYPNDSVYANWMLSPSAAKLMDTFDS
Chain of Proto-oncogene tyrosine-protein kinase receptor Ret (Homo sapiens) (P07949 whole entry): as the sequence (P07949 whole entry Y791F) above, with F791Y counted along it
Chain of Protein-tyrosine kinase 2-beta (Homo sapiens) (Q14289 whole entry, looked up): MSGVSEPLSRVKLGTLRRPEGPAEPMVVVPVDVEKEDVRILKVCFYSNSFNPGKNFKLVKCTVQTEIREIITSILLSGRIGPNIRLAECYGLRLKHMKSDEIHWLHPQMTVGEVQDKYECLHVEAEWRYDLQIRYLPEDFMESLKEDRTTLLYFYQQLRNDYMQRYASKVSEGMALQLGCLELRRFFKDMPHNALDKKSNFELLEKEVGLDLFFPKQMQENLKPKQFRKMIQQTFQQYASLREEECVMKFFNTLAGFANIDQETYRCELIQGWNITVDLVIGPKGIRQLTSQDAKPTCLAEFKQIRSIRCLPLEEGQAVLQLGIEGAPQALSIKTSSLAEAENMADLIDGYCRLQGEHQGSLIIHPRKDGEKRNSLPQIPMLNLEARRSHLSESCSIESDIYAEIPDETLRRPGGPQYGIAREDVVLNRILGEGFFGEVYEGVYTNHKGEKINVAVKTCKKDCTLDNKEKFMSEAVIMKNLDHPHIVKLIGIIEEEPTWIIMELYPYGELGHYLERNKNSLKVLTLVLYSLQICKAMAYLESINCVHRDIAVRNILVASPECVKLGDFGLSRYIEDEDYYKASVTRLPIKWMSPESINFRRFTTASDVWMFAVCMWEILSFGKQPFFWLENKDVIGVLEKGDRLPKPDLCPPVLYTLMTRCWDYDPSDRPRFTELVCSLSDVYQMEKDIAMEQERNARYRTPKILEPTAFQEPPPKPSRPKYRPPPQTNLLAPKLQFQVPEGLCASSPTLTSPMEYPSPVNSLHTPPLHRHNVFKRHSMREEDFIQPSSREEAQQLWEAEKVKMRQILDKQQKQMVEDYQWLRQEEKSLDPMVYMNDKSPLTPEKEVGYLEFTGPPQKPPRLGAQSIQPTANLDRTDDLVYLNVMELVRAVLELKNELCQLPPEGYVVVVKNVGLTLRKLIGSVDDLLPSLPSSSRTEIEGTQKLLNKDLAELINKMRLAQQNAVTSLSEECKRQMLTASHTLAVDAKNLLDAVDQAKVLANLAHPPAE
Chain of Proto-oncogene tyrosine-protein kinase receptor Ret (Homo sapiens), P07949 [V804L] (P07949 whole entry V804L): as the sequence (P07949 whole entry Y791F) above, with F791Y, V804L counted along it
Chain of Tyrosine-protein kinase FRK (Homo sapiens) (P42685 whole entry): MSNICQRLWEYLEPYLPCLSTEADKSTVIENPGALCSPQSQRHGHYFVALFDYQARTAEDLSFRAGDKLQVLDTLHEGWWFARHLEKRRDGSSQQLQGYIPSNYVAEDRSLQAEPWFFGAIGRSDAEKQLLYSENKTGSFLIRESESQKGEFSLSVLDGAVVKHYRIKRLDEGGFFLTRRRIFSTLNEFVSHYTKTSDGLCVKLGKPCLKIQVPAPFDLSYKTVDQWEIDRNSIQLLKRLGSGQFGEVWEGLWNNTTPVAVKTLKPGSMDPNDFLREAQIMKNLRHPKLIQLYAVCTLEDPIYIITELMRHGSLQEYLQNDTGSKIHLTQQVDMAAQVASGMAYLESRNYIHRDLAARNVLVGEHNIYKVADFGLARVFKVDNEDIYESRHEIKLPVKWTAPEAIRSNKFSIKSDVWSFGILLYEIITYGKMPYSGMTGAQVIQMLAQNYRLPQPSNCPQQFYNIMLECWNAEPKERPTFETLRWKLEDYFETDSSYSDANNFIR

Regarding `COc1ccc2ncn(-c3cc(O[C@H](C)c4ccccc4Cl)c(C(N)=O)s3)c2c1`, the inhibition in [1] stood at 18.7%; in assay [2] it was 3.26%; in assay [3] it was 4.73%; in [4], 6.17%; in assay [5] it was 9.58%; in assay [6], 9.64%. The inhibition in [7] came to 2.37%; in assay [8], 7.27%; in [9], 5.2%.

Take `CCc1cccc(CC)c1/C=C/c1cncc(C(=O)NC)c1`: the inhibition in [1] is 9.24%; in [2], 0.72%; in [3], 2.05%; in assay [4], 4.52%; in [5], 5.62%; in assay [10] it was 6.73%. Moreover, the inhibition is 7.18% in [6], 3.16% in [8] and 5.49% in assay [9].

Take `Fc1ccc(-c2nc3n(c2-c2ccncc2)CCS3)cc1`: the inhibition in assay [1] amounted to 8.35%; in assay [2], 1.92%; in assay [3], 3.19%; in [4], 9.18%; in [5], 6.63%; in [10] it was 4.05%. The inhibition in [6] came out at 8.81%; in assay [7], 9.59%; in assay [8] it was 12.6%; in assay [9] it was 5.15%.

For the compound `COc1cc2ncn(-c3cc(OCCc4ccccc4)c(C(N)=O)s3)c2cc1OC`, the inhibition in assay [1] is 49.9%; in [2], 0.72%; in [3], 1.86%; in [4], 3.82%; in [5], 4.2%; in assay [10], 3.22%. Also, the inhibition is 23.2% in assay [6], 0.58% in [7], 9.89% in assay [8] and 6.66% in assay [9].

Regarding `COc1cccc(-n2cnc3c(N/N=C/c4ccncc4)ncnc32)c1`, the inhibition is 49.9% in assay [1]; -0.1% in assay [2]; 0.9% in assay [3]; -4.12% in [4]; 10.5% in assay [5]; 3.89% in [10]. In addition, the inhibition is 13.9% in [6], -0.06% in assay [7], 12.5% in assay [8] and 2.51% in assay [9].

For `CN1CCN(CCCNc2nc3ccc(Oc4ccc(NC(=O)Nc5cc(C(F)(F)F)ccc5F)cc4)cc3[nH]2)CC1`, the inhibition in [1] is 25.8%; in assay [2], -0.13%; in [3], 5.78%; in assay [4] it was 6.22%; in assay [5], 7.87%; in assay [10], 76.2%. Further, the inhibition stood at 86.2% in assay [6], 38.8% in assay [7], 74.9% in [8] and 65.8% in assay [9].

`O=C(Nc1n[nH]c2cc(-c3ccccc3)ccc12)C1CC1`: the inhibition was 13.3% in [1]; 2.92% in assay [2]; 2.17% in assay [3]; 11.3% in assay [4]; 7.93% in assay [5]; 4.67% in assay [10]. Moreover, the inhibition worked out at 5.93% in assay [6], 1.54% in assay [7], 0.17% in [8] and 4.42% in [9].

As to `O=C(Nc1n[nH]c2nc(-c3ccco3)ccc12)C1CC1`, the inhibition in assay [1] turned out to be 5.96%; in [2] it was 0.93%; in [3] it was 1.05%; in assay [4] it was 1.43%; in assay [5], 0.04%; in assay [10] it was 8.2%. In addition, the inhibition in [6] was 9.6%; in assay [7], 4.51%; in assay [8], 8.22%; in [9], 4.94%.

On to `CS(=O)(=O)CCNCc1cc(-c2cc3c(Nc4ccc(OCc5cccc(F)c5)c(Cl)c4)ncnc3s2)cs1`, for which the inhibition in assay [1] is 11.2%; in assay [2] it was 4.58%; in [3], 3.68%; in assay [4], 4.47%; in assay [5], 4.63%; in [10] it was 7.3%. The inhibition in assay [6] was found to be 7.36%; in assay [7] it was 4.33%; in [8], 7.85%; in assay [9], 8.47%.

As for `NC(=O)c1cc(-c2ccc(F)cc2)cc(-c2ccncc2)c1N`, the inhibition in [1] was 5.05%; in assay [2], 1.66%; in [3], 1.82%; in assay [10], 6.04%; in assay [6], 1.69%; in assay [7], 2.31%. Besides, the inhibition came to 2.03% in [8] and 4.64% in assay [9].

With `NS(=O)(=O)c1ccc(Nc2cc(-c3ccc(O)c(F)c3)n[nH]2)cc1`, the inhibition in [1] was 53.4%; in assay [2], -1.68%; in assay [3] it was 0.93%; in [4] it was -2.28%; in [5] it was -1.9%; in assay [10] it was 11.3%. Also, the inhibition came to 55% in [6], 10.6% in assay [7], 47.6% in [8] and 14.1% in [9].

On to `C/C(Nc1ccc(S(N)(=O)=O)cc1)=C1/C(=O)Nc2ccccc21`, for which the inhibition in [1] was 43.1%; in assay [2], 1.09%; in assay [3] it was 0.76%; in [4], -1.67%; in [5], 17.8%; in [10], 6.38%. Also, the inhibition was found to be 35.9% in assay [6], 13% in [7], 53.9% in [8] and 5.97% in [9].

With `O=C(Nc1ccc(Oc2ccc3[nH]c(NC(=O)c4ccccc4)nc3c2)cc1)Nc1cc(C(F)(F)F)ccc1F`, the inhibition in [1] came out at 31.1%; in assay [2], 1.86%; in [3], 2.1%; in assay [4] it was 5.27%; in assay [5], 14.2%; in assay [10] it was 62.6%. For the same compound, the inhibition stood at 90.2% in [6], 25.4% in assay [7], 78.7% in assay [8] and 38.6% in assay [9].

Turning to `COc1cc2ncn(-c3cc(OCc4cccs4)c(C(N)=O)s3)c2cc1OC`, the inhibition in assay [1] was 72.5%; in [2] it was 1.41%; in [3] it was 1.32%; in assay [4], 3.08%; in assay [5], 6.94%; in assay [10], 11.9%. Besides, the inhibition is 43.5% in assay [6], 7.23% in assay [7], 24.7% in [8] and 15% in [9].

For `Fc1ccc(-c2ncn(C3CCNCC3)c2-c2ccnc(Oc3ccc(F)c(F)c3)n2)cc1`, the inhibition in assay [1] was found to be 10.6%; in [2] it was 2.06%; in [3], 2.77%; in assay [4] it was 4.15%; in assay [5] it was 11.9%; in assay [10], 3.19%. In addition, the inhibition stood at 7.38% in assay [6], 4.74% in assay [7], 11.2% in assay [8] and 7.7% in assay [9].

In the case of `CS(=O)(=O)CCNCc1ccc(-c2ccc3ncnc(Nc4ccc(OCc5ccccc5)c(Br)c4)c3c2)o1`, the inhibition in assay [1] amounted to 7.34%; in [2] it was 2.64%; in assay [3] it was 3.25%; in [4], 3.86%; in assay [5], 10.1%; in assay [10] it was 7.14%. For the same compound, the inhibition in assay [6] was found to be 4.94%; in [7] it was 2.03%; in assay [8], 4.43%; in [9], 9.28%.

For the compound `O=C1Nc2ccc(I)cc2C1=Cc1cc(Br)c(O)c(Br)c1`, the inhibition in assay [1] came to 2.27%; in assay [2], 2.55%; in assay [3] it was 4.15%; in [4], 5.41%; in assay [5], 3.05%; in [10], 5.98%. The inhibition came to 7.84% in [6], 1.81% in assay [7], 12% in assay [8] and 6.36% in assay [9].
